The values that follow come from PubChem BioAssay (NCATS).

Inconclusive results are not listed. A number with no mark means an inactive call. Calls of active or inactive are those of the source. The call rests on the fitted dose curve; in most records, active means well fitted inhibition curve with a large enough effect; inconclusive means small, poorly fitted or top-dose-only effect; inactive means no such curve, though single readings can be large or run the other way.
On the % scale 0 is the no-effect control and ±100 the full control effect.

The subject of this experiment is Zika virus NS2B-NS3 protease (linked construct). Kind of experiment: Primary screen NINDS Rhodamine qHTS for Zika virus inhibitors (AID 1347160). Further: nearly all actives have a fitted effect of over 55% in size. The following applies: purified NS2B-NS3 protease, Rhodamine110 substrate fluorescence; series mostly up to 57.1 µM; activity change, negative = inhibition: at the top concentration. The gist of the method: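 Each compound, titrated, sat 15 min with 25 nM linked protease before 1.5 microM Rhodamine110 substrate went in. Fluorescence gain over the next 15 min, in pH 8.0 Tris with Tween 20, gave Hill-fitted curves.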
A general note: qHTS replaces the single test concentration by a dilution series.
Regarding `COC(=O)C[C@H]1[C@]2(C)C3=C(C)[C@H](c4ccoc4)C[C@H]3O[C@@H]2[C@H](OC(C)=O)C2[C@](C)(C(=O)OC)C=CC(=O)[C@@]21C` (stereo partly specified), the “activity change, negative = inhibition” value is -27% [at 33.1 µM].

Turning to `C/C=C/c1ccc2oc(-c3ccc(O)c(OC)c3)c(C)c2c1`, the “activity change, negative = inhibition” value was -18.8%.

Regarding `CC1(C)CC[C@@]2(C(=O)O[C@@H]3O[C@H](CO)[C@@H](O)[C@H](O)[C@H]3O)C(C1)C1=CCC3[C@@]4(C)CC[C@@H](O[C@@H]5O[C@H](C(=O)O)[C@@H](O[C@@H]6OC[C@@H](O)[C@H](O)[C@H]6O)[C@H](O[C@@H]6OC[C@](O)(CO)[C@H]6O)[C@H]5O)C(C)(C)C4CC[C@@]3(C)[C@]1(C)C[C@H]2O` (stereo partly specified), the “activity change, negative = inhibition” value was -12.1% [at 15.1 µM].

As to `CC1=C(CCC(C)O[C@@H]2O[C@H](CO)[C@@H](O)[C@H](O)[C@H]2O)C(C)(C)CCC1=O` (stereo partly specified), the “activity change, negative = inhibition” value was -21.5% [at 33.1 µM].

On to `C[C@H](NC(=O)CCc1nc2ccccc2c(=O)[nH]1)c1ccccc1`, for which the call was inactive.

Take `Cc1cc(C(N)=O)ccc1-n1c(CCC(=O)O)ccc1-c1ccc(-n2ccnc2)cc1`: the “activity change, negative = inhibition” value is -18.2%.

Consider `COc1ccc2c(OC)c3ccoc3nc2c1OC`, for which the “activity change, negative = inhibition” value is -13.2%.

For the compound `O=C(/C=C\n1cnc(-c2cc(C(F)(F)F)cc(C(F)(F)F)c2)n1)N1CC(F)(F)C1`, the “activity change, negative = inhibition” value was 7.45%.

In the case of `O=C(OCC1=CC(O)C2C=CO[C@@H](O[C@@H]3O[C@H](CO)[C@@H](O)[C@H](O)[C@H]3O)C12)c1ccccc1` (stereo partly specified), the “activity change, negative = inhibition” value is -19.6% [at 33.1 µM].

Consider `C[C@@H]1O[C@@H](O[C@H]2[C@H](O[C@H]3[C@H](O)[C@@H](C(=O)O)O[C@@H](O[C@H]4CC[C@@]5(C)C(CC[C@]6(C)C5CC[C@]57OC[C@@]8(CCC(C)(C)CC85)[C@H](O)C[C@]76C)C4(C)C)[C@@H]3O[C@@H]3O[C@H](CO)[C@@H](O[C@@H]4OC[C@@H](O)[C@H](O)[C@H]4O)[C@H](O)[C@H]3O)O[C@H](CO)[C@H](O)[C@@H]2O)[C@H](O)[C@H](O)[C@H]1O` (stereo partly specified), for which the activity change, negative = inhibition is -19.8% [at 10.7 µM].

`CN(C)CCCCC(=O)Nc1ccc(NC(=S)NC(=O)c2ccc(C(C)(C)C)cc2)cc1`: the “activity change, negative = inhibition” value is 617%.

Take `CC(=O)CCC1=C(C)C(O[C@@H]2O[C@H](CO)[C@@H](O)[C@H](O)[C@H]2O)C(O)CC1(C)C` (stereo partly specified): the “activity change, negative = inhibition” value is 1.44% [at 33.1 µM].

Regarding `Cc1cc2c(c(=O)[nH]1)OC(C(O)CC(C)C)O2` (stereo unspecified), the “activity change, negative = inhibition” value was -18.4%.

Take `CC1CCC2(C(=O)O)CCC3(C)C(=CCC4C5(C)CCC(O)C(C)(CO)C5CCC43C)C2C1(C)O` (stereo unspecified): the “activity change, negative = inhibition” value is -2.54% [at 33.1 µM].

Consider `CC1CCC2C(C)(C)[C@@H](O)CC[C@]2(C)C12Cc1c(O)cc3c(c1O2)CN(C(CCC(=O)O)C(=O)O)C3=O` (stereo partly specified), for which the “activity change, negative = inhibition” value was -3.94% [at 33.1 µM].

As to `CC1(C)CCCC2(C)C(CO)C(CO)=CCC12` (stereo unspecified), the “activity change, negative = inhibition” value is -10.6%.

Take `COc1ccc(/C=C/C(=O)O[C@H]2[C@H](O[C@H]3[C@@H]4C=CO[C@@H](O[C@@H]5O[C@H](CO)[C@@H](O)[C@H](O)[C@H]5O)[C@@H]4[C@@]4(CO)O[C@@H]34)O[C@@H](C)[C@H](O)[C@H]2OC(C)=O)cc1`: the “activity change, negative = inhibition” value is 24.7% [at 15.1 µM].

For the compound `CC1=CCC2C(C)(C)CCC[C@]2(C)[C@@]12CC[C@](C)(CC(=O)O)O2` (stereo partly specified), the “activity change, negative = inhibition” value is -3.57% [at 33.1 µM].

Regarding `CC(Oc1cc(-n2cnc3ccc(CN4CCN(C)CC4)cc32)sc1C(N)=O)c1ccccc1C(F)(F)F` (stereo unspecified), the “activity change, negative = inhibition” value is 97.5%.

`COC(=O)N1CCC(n2ncc3c(N4CCOCC4)nc(-c4ccc(NC(=O)Nc5ccc(CO)cc5)cc4)nc32)CC1`: the “activity change, negative = inhibition” value was 19.2%.

Regarding `CN(C)C/C=C/C(=O)Nc1cccc(C(=O)Nc2cccc(Nc3ncc(Cl)c(-c4c[nH]c5ccccc45)n3)c2)c1`, the “activity change, negative = inhibition” value is 35.4%.

Take `C=CC(C)(C)C12C=C(OC)C(=O)N3C(C(C)C)C(=O)NC31N(OC)c1ccccc12` (stereo unspecified): the “activity change, negative = inhibition” value was -16.1% [at 33.1 µM].

`C[C@@]12CC[C@@H]3[C@@](CC[C@H]4[C@@]3(C)CCC[C@@]4(C)C(=O)O)(CC1=O)C2`: the “activity change, negative = inhibition” value was -12.3%.

With `O=C(c1ccccc1)c1ccc2nc(NC(=O)c3csc(C4CCN(c5ncnc6ccsc56)CC4)n3)[nH]c2c1`, the “activity change, negative = inhibition” value is 11.7%.

As to `C[C@@H]1CCC2C(C)(C)[C@H](O)CC[C@]2(C)[C@@]12Cc1c(O)cc3c(c1O2)CNC3=O` (stereo partly specified), the “outcome” value was “inactive [at 33.1 µM]”.

Take `CC(C)CC1NC(=O)C(C)NC(=O)C(CC(C)C)OC(=O)CCCNC1=O` (stereo unspecified): the “activity change, negative = inhibition” value is -23.7% [at 33.1 µM].
